Data as given in the supplement of paper PMC10723795.
± gives the standard deviation of the averaged measurements.

Each compound was assayed on BJ5TA (assay: nucleolar normality score relative to DMSO (fraction of DMSO control); RPE1 is a non-cancer human cell line; higher = more normal nucleoli (less nucleolar stress)).
Description: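 Selected screen hits were validated in hTERT lines (BJ5TA, CHON-002, RPE1) and cancer lines (DLD1, HCT116). Cells were immunostained for nucleolin and UBF and the nucleolar normality score was measured per field of view, with 4 fields per drug. Scores are normalized to each cell line's own DMSO control. Dose and time are not stated for this panel.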

Compound | nucleolar normality score
CC[C@@]1(O)C(=O)OCc2c1cc1n(c2=O)Cc2cc3ccccc3nc2-1 [Camptothecin] | 0.473 ± 0.03
